Assay results from PubChem BioAssay AID1376 (SRMLSC, 2008).
Among all 220,000 compounds or so, about 530 (0.24%) were called active. For the sample, actives were picked, then their nearest neighbours and some compounds at random. Potency and affinity values are given separately. A number with no mark means an inactive call. No stated cut-off is given here; in the data, active means inhibition above about 13%; inconclusive means no clear call, values can overlap the other calls; inactive means below that.

What follows are compounds tested against Bifunctional protein GlmU (Mycobacterium tuberculosis (strain ATCC 25618 / H37Rv)) (UniProt P9WMN3) (assay: inhibition of mycobacterial GlmU enzyme – biochemical, glucosamine-1-phosphate acetyltransferase (AID 1376;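 further: 0% = complete reaction with vehicle and 100% = reaction without substrate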)). Conditions: M. tuberculosis GlmU acetyltransferase enzyme assay; stronger effect = higher value;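 tested at 30 µM in the primary screen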.
Bifunctional protein GlmU (Mycobacterium tuberculosis (strain ATCC 25618 / H37Rv)), sequence (P9WMN3 whole entry, looked up): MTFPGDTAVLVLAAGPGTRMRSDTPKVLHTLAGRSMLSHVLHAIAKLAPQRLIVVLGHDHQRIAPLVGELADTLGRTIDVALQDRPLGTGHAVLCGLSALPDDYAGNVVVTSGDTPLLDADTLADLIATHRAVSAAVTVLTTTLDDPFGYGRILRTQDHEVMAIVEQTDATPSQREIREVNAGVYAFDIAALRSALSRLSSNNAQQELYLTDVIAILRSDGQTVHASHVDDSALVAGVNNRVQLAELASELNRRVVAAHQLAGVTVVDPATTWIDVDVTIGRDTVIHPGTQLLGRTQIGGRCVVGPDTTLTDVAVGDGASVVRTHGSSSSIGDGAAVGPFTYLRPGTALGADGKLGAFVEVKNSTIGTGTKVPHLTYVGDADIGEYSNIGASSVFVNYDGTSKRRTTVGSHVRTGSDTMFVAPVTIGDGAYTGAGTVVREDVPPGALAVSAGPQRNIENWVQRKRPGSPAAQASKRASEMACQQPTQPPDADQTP

SMILES | inhibition
C/C(=N/NS(=O)(=O)c1ccc(C)cc1)[C@H]1C[C@@H]1c1ccccc1 | 1.42%
O=C(/C=C/c1ccc2ccccc2n1)N1CCN(S(=O)(=O)c2ccccc2F)CC1 | -1.23%
C/C(=C\c1ccccc1)CN1CCN(c2ccccc2)CC1 | 2.64%
CC1CC(C)(C)NC(=S)N1CCCC(=O)NCc1ccccc1 (stereo not drawn) | -0.79%
CC(C)Oc1ccc(C2NC(=O)NC2=O)cc1 (stereo not drawn) | 14.6% (active)
Cc1ccc2c(c1)C(c1ccccc1)C(=O)O2 (stereo not drawn) | 2.36%
O=C1CSC(=S)N1/N=C/c1ccc(O)c([N+](=O)[O-])c1 | 55.6% (active)
O=C1CCCC(O)=C1N=Nc1ccc(Cl)c(Cl)c1 | 0.41%
C#CC[N+]1(CC#Cc2ccccc2)CCOCC1 | -6.07%
CC(Sc1ncc(C(F)(F)F)cc1Cl)C(=O)NC(N)=O (stereo not drawn) | -5.25%
O=C(COC(=O)c1c[nH]c(=O)[nH]c1=O)NCc1ccccc1 | 13.3% (active)
O=C(O)c1ccccc1Nc1ccccc1C(=O)O | -0.95%
CCCCOc1ccc(C2CCC(C(C)=O)C(C)C2)cc1 (stereo not drawn) | 13.4% (active)
COc1ccc(/C=N/NC(=O)c2ccc(CN3C(=O)c4cccc5cccc3c45)cc2)cc1O | -5.54%
Cc1cc2nccc(-c3ccccn3)n2n1 | -6.43%
COc1ccc2nc3sc(C(=O)NCCN4CCc5ccccc5C4)cc3cc2c1 | 15% (active)
CC(C)OC(=O)c1cccc(C(=O)Nc2cccc(NC(=O)c3cccc(C(=O)OC(C)C)n3)n2)n1 | 2.69%
COc1cc(/C=N/n2c(-c3n[nH]c4c3CCC4)n[nH]c2=S)cc(OC)c1O | 0.14%
O=C(Nc1ccccc1)c1nnsc1S(=O)(=O)c1ccc(Cl)cc1 | 6.59%
COc1ccc(C(=O)N2CCOCC2)cc1Br | -2.45%
CCc1nc(SCC(=O)N2CC(=O)Nc3ccccc32)c2c(C)c(C)sc2n1 | 14.6% (active)
COc1ccc(C)cc1NC(=O)NC(C)c1ccncc1 (stereo not drawn) | -4.98%
CCC(C)(C(=O)NC1CCCCC1)N(C(=O)c1ccccn1)c1ccccc1 (stereo not drawn) | 2.61%
O=C(NNS(=O)(=O)c1ccccc1)c1sccc1-n1cccc1 | -3.8%

SMILES | inhibition
Cc1ccc(-c2nnc(CSc3nnc(COc4ccccc4)n3-c3ccc(C)cc3)o2)cc1 | 2.51%
CCOC(=O)CSC1=C(C#N)C(c2ccccc2OCC)C(C(=O)OCC)C(=O)N1 (stereo not drawn) | 13.2% (active)
COc1ccccc1N1CCN(C(=O)c2coc(=O)c(Br)c2)CC1 | 2.74%
O=C(COC(=O)/C=C/c1ccccc1[N+](=O)[O-])NC1CCS(=O)(=O)C1 (stereo not drawn) | 6.21%
CSc1nc2nc3c(cn2n1)C(=O)CC(c1ccccc1)C3 (stereo not drawn) | 2.71%
NC(=O)Nc1cccc2ccccc12 | 14.6% (active)
COc1ccc(C(C(=O)NC2CCCC2)N(CC2CCCO2)C(=O)Cn2nnc(-c3ccc(C)o3)n2)cc1 (stereo not drawn) | 0.08%
O=C1NC(=O)N(Cc2ccc(F)cc2)C(=O)/C1=C/c1cccs1 | -2.44%
COc1ccc(OCCC(=O)OCc2c(C)noc2C)cc1 | 3.9%
OCC1(CCc2ccccc2)CCN(Cc2c(F)ccc(F)c2F)CC1 | 3.84%
Cc1cc(=O)n2[nH]c(=O)c(N=Nc3ccccc3)c2[nH]1 | 4.01%
Cc1ccc(NC(=O)c2cccc(C(=O)OC(C)C)n2)c(Br)c1 | -4.22%
Cc1nn(CCCC(=O)Nc2sc3c(c2C#N)CCC3)c(C)c1[N+](=O)[O-] | -0.77%
Cc1cc(C)c(C#N)c(SCC(=O)c2ccccc2)n1 | 2%
CCN(CC)S(=O)(=O)c1ccc(OC)c(NC(=O)c2ccc([N+](=O)[O-])cc2)c1 | -2.82%
COc1ccc2c(c1)c(C(=O)CN1CCC3(CC1)OCCO3)c(C)n2Cc1ccccc1 | -7.53%
Oc1cccc(/C=N/NC(=S)Nc2cccnc2)c1O | 5.05%
CC1=CC(=O)C(C(C)C)=C/C1=N/OS(=O)(=O)c1ccccc1 | 1.82%
O=c1[nH][nH]c2c(N=Cc3ccccc3O)ccc(F)c12 | 28.6% (active)
C=CCN(CC=C)C(=O)Nc1cc(Cl)ccc1OC | 6.87%
Clc1ccc(-c2csc(Nc3cccnc3)n2)cc1 | -1.87%
O=[N+]([O-])c1c(Nc2ccccn2)cc(Cl)c2nonc12 | -2.44%
COc1ccc(/C=N/N(Cc2ccccc2)c2ccccc2)cc1O | 6.68%
N#C/C(=C\c1ccc(Sc2ccccc2)o1)c1nc2ccccc2[nH]1 | -4.05%

SMILES | inhibition
CCCNC(=S)Nc1ccc(CC(=O)OC)cc1 | -4.55%
Cc1ccnc(SCc2cn3c(C)cc(C)nc3n2)n1 | -0.65%
O=C(CSc1nc2ccccc2o1)N1CCN(S(=O)(=O)c2ccc3ccccc3c2)CC1 | -1.93%
CC(C)CC(OC(=O)c1ccco1)C(=O)NC1CCCCC1 (stereo not drawn) | 14.8% (active)
C=CCOc1c(CNc2ccc(C(=O)O)cc2)cccc1OCC | -3.36%
Cc1ccc(SC(C)c2nc(-c3ccncc3)no2)cc1 (stereo not drawn) | 5.19%
CCOC(=O)C1CCN(c2cc(C)nc3cc(-c4cccc(F)c4)nn23)CC1 | 0.46%
O=C1CC(=O)N(c2cccc(F)c2)N1 | 8.59%
COc1cc(/C=N/N=C2/C(=O)Nc3ccccc32)ccc1O | 1.01%
Cc1ccc(/C=C2\SC(=S)N(Cc3ccccc3)C2=O)o1 | -1.65%
O=C(NCc1ccc(C(=O)N2CCC3(CC2)OCCO3)cc1)c1ccc2c(c1)OCO2 | 18.9% (active)
O=[N+]([O-])c1cccnc1N1CCCCC1 | 13.3% (active)
Nc1cc(C(=O)O)ccc1Nc1ccccc1 | -4.84%
Cc1sc2nc(C3CCCCC3)nc(SCC(=O)N3CC(=O)Nc4ccccc43)c2c1C | -0.32%
O=[N+]([O-])c1ccc(NCc2ccccc2)c2nonc12 | 0.67%
O=C(NCCc1c[nH]c2ccccc12)C(F)(F)F | -4.42%
O=C(O)C(Cc1ccccc1)N1C(=O)/C(=C/c2cccs2)SC1=S (stereo not drawn) | 17.4% (active)
CCC1NC(=S)N(C2CCCCC2)C1=O (stereo not drawn) | -5.8%
CSc1ccc(/C=N/Nc2cccc(C(=O)O)c2)cc1 | 35.4% (active)
O=C(/C=C/c1ccco1)Nc1ccccc1C(=O)Nc1cccc(C(=O)O)c1 | 3.1%
CCCNC(=O)c1ccc(CNc2c(N3CCC(C(=O)OCC)CC3)c(=O)c2=O)cc1 | -8.96%
Cc1ccc(-n2c(C)cc(/C=c3/sc4nc5ccccc5n4c3=O)c2C)cc1 | 0.75%
Cc1cc(NC(=O)CSc2nc(-c3ccccc3)c(C#N)c(=O)[nH]2)no1 | 8.24%
CCCN(Cc1cc2ccccc2[nH]c1=O)C(=O)c1cccc([N+](=O)[O-])c1 | -2.01%

SMILES | inhibition
CCOC(=O)N1CCC(NC(=O)c2cccn3c(=O)c4cc(Br)ccc4nc23)CC1 | 3.26%
CCc1nc(N2CCN(S(C)(=O)=O)CC2)c2c3c(sc2n1)CCCC3 | -2.08%
CCCC(=O)OCCNc1cc(Sc2nc3ccccc3[nH]2)c2nonc2c1[N+](=O)[O-] | 9.67%
CCOc1ccc(C2CC(c3ccc(F)cc3)Nc3nc(N)nn32)cc1 (stereo not drawn) | 2.32%
O=C(CCN1CCN(c2ccccc2)CC1)Nc1ccc(Cl)cc1 | 7.38%
Cc1ccccc1Nc1nc(N)nc(COC(=O)c2ccccc2)n1 | 6.9%
CCc1ccc(CN(C)CCc2ccccn2)cc1 | 1.82%
CC(C)CCN1CCN(CC#Cc2ccccc2)CC1CCO (stereo not drawn) | -6.43%
COC(=O)C1C(c2ccccc2)C=CC(c2ccccc2)C1C(=O)O (stereo not drawn) | 2.66%
Cc1c(NC(=O)c2ccc3c(c2)C(=O)N(Cc2ccco2)C3=O)cccc1C(=O)O | -0.73%
CC1=C(C(=O)Nc2ccccn2)C(c2ccc(Cl)cc2)NC(=S)N1 (stereo not drawn) | 2.47%
Cc1ccccc1CN1C(=O)CSc2ccc(C(=O)N3CCOCC3)cc21 | 0.57%
Oc1c(C(c2ccccc2Cl)N2CCCC2)ccc2cccnc12 (stereo not drawn) | -1.53%
CC1CCc2c(sc3ncnc(NS(=O)(=O)c4cccs4)c23)C1 (stereo not drawn) | 0.41%
COc1ccc(CN2CCOCC2)c(C)c1C | -2.85%
CC(C)(C)C1CCC2(CC1)CC(=O)c1ccccc1O2 (stereo not drawn) | 0.53%
CCCn1c(SCc2ccon2)nc2ccccc2c1=O | 1.08%
CCOC(=O)c1c(C)[nH]c(C(=O)CSc2nc3ccccc3o2)c1C | -3.5%
Cc1cccc(Oc2ccc(NC(=O)c3ccccc3C(=O)O)cc2)c1 | 1.43%
O=C(c1cc(-c2ccc(Cl)cc2)on1)N1CCOCC1 | 3.17%
CC(c1ccccc1)C1CC(=O)N(c2ccc(C(=O)O)cc2)C1=O (stereo not drawn) | -1.47%
